Data from the antibiotic and cytotoxicity screens of Wong et al. (2023).
Screen size: about 39,000 compounds; about 3,300 (8.5%) were called active. The sample as a whole holds a higher share of actives than the screen did.

Each compound was assayed on HepG2 (assay: cytotoxicity call (relative viability < 0.9)). Conditions: 10 µM.

| SMILES | cytotoxicity call |
| --- | --- |
| COc1ccc(S(=O)(=O)N(C)C[C@@H]2OCCCC[C@H](C)Oc3ccc(NC(=O)CCC(F)(F)F)cc3C(=O)N([C@@H](C)CO)C[C@H]2C)cc1 | inactive |
| O=C(C[C@@H]1CC=CCC[C@@H](Cc2ccc(F)cc2)C(=O)OCCNC1=O)N[C@@H](CO)Cc1ccccc1 | inactive |
| C[C@@H]1CN([C@H](C)CO)C(=O)c2cc(NC(=O)Nc3ccc(F)cc3)ccc2O[C@@H](C)CCCCO[C@@H]1CN(C)S(=O)(=O)c1ccc(F)cc1 | inactive |
| C[C@H]1CN([C@@H](C)CO)C(=O)Cc2cc(NS(=O)(=O)c3cccs3)ccc2O[C@H]1CN(C)S(C)(=O)=O | inactive |
| C[C@H](CO)N1C[C@H](C)[C@H](CN(C)S(=O)(=O)c2cccs2)OCCCC[C@H](C)Oc2ccc(NC(=O)Cc3ccccc3)cc2C1=O | inactive |
| C[C@@H]1CN([C@H](C)CO)C(=O)c2cccc(NC(=O)Nc3cccc4ccccc34)c2O[C@@H]1CN(C)S(=O)(=O)c1ccc(F)cc1 | inactive |
| O=C(C[C@H]1C[C@H]2c3cc(NC(=O)Cc4ccncc4)ccc3O[C@H]2[C@@H](CO)O1)NCc1ccc2c(c1)OCO2 | inactive |
| C[C@H](CO)N1C[C@H](C)[C@@H](CN(C)CC2CC2)OCCCC[C@H](C)Oc2ccc(NC(=O)Nc3ccccc3)cc2C1=O | inactive |
| C[C@@H]1CN([C@H](C)CO)C(=O)c2cccc(NC(=O)c3ccc(-c4nccs4)cc3)c2O[C@@H]1CN(C)Cc1ccc(C(=O)Nc2ccccc2N)cc1 | active |
| C[C@@H]1CN([C@@H](C)CO)C(=O)c2cccc(NS(=O)(=O)c3ccc(Cl)cc3)c2O[C@H]1CN(C)Cc1ccc(C(=O)Nc2ccccc2N)cc1 | inactive |
| COc1cc(OC)cc(C(=O)OCCCN2CCN(CCCOC(=O)c3cc(OC)cc(OC)c3)CC2)c1 | inactive |
| COCC#Cc1ccc2c(c1)O[C@@H](CN(C)S(=O)(=O)c1cccc(OC)c1)[C@H](C)CN([C@@H](C)CO)S2(=O)=O | inactive |
| COc1ccc(-c2cn(CCNC(=O)[C@@H](NS(=O)(=O)c3ccc(C)cc3)C(C)C)nn2)cc1OC | inactive |
| Cc1ccc(S(=O)(=O)Nc2ccc3c(c2)C(=O)N([C@H](C)CO)C[C@H](C)[C@H](CN(C)C(=O)Nc2cccc4ccccc24)OCCCC[C@H](C)O3)cc1 | active |
| C[C@@H]1CN([C@@H](C)CO)C(=O)c2cc(NC(=O)Nc3ccc(F)cc3)ccc2O[C@@H](C)CCCCO[C@@H]1CN(C)CC1CCCCC1 | active |
| COc1ccc(S(=O)(=O)Nc2cccc3c2O[C@H](CN(C)S(=O)(=O)c2ccccc2)[C@@H](C)CN([C@H](C)CO)C3=O)cc1 | inactive |
| COCC(=O)Nc1ccc2c(c1)C(=O)N(C)C[C@H](OC)[C@@H](C)CN(C(=O)c1ccccc1F)[C@H](C)CO2 | inactive |
| COc1ccc2c3c([nH]c2c1)[C@H](CO)N(C[C@]13CCN(CC1)C(=O)Nc1ccc2c(c1)OCO2)C(=O)Nc1ccc(cc1)F | inactive |
| C=CC(C1=CC(=O)C(OC)=CC1=O)c1ccc(OC)cc1 (stereo not given) | active |
| C[C@@H]1CN([C@H](C)CO)C(=O)c2cccc(NC(=O)CCCCCC(=O)Nc3ccccc3N)c2O[C@H]1CN(C)CC1CCCCC1 | active |

| SMILES | cytotoxicity call |
| --- | --- |
| CCCNC(=O)c1cc2c(c(-c3cccc(-c4cc5ccccc5o4)c3)n1)[C@H](CCO)N(C(=O)NC(C)C)C2 | inactive |
| CCCN(C)C[C@@H]1Oc2cc(C#Cc3cccc(OC)c3)ccc2S(=O)(=O)N([C@H](C)CO)C[C@@H]1C | inactive |
| Cc1nc(-c2cccc(F)c2)cs1 | inactive |
| C[C@@H]1CCCCO[C@@H](CN(C)Cc2ccc(C(F)(F)F)cc2)[C@H](C)CN([C@@H](C)CO)C(=O)c2cc(NC(=O)NC3CCCCC3)ccc2O1 | active |
| O=S(=O)(NCCCN(C/C=C/c1ccc(F)cc1)C/C=C/c1ccc(F)cc1)c1cccc2cnccc12 | inactive |
| Cc1n[nH]c(C)c1N | inactive |
| O=C1CN(S(=O)(=O)Cc2ccccc2)C[C@@H]2[C@H](c3ccc(C#Cc4cccc(F)c4)cc3)[C@H](CO)N12 | active |
| N[C@@H](C(=O)O)[C@@H](O)[C@H](O)[C@H](O)CO | inactive |
| CS(=O)(=O)[O-].C[n+]1ccccc1C=NO | inactive |
| C[C@@H]1CN([C@@H](C)CO)S(=O)(=O)c2ccc(-c3ccc(C(=O)N(C)C)cc3)cc2O[C@H]1CN(C)C(=O)C1CC1 | inactive |
| C[C@H](CO)N1C[C@H](C)[C@@H](CN(C)Cc2ccc(C(=O)O)cc2)Oc2ccc(NC(=O)Nc3ccc(C(F)(F)F)cc3)cc2CC1=O | inactive |
| COc1ccc(S(=O)(=O)N(C)C[C@H]2OCCCC[C@H](C)Oc3ccc(NC(=O)Nc4ccc(C(F)(F)F)cc4)cc3C(=O)N([C@H](C)CO)C[C@@H]2C)cc1 | active |
| CCCCCc1ccccn1 | inactive |
| C[C@@H]1CN([C@H](C)CO)C(=O)c2cc(NC(=O)NC3CCCCC3)ccc2O[C@H]1CN(C)Cc1ccc(C(F)(F)F)cc1 | inactive |
| C[C@@H]1CC=CC[C@@H](c2cccc(Cl)c2)NC(=O)[C@H](Cc2ccccc2)N(C)C(=O)c2ccccc2O1 | inactive |
| C[C@H]1CN([C@@H](C)CO)C(=O)CCCn2cc(nn2)CO[C@H]1CN(C)C(=O)Nc1cccc(Oc2ccccn2)c1 | inactive |
| CN1Cc2c(Cl)cc(Cl)cc2[C@H](c2cccc(S(=O)(=O)NCCOCCOCCNC(=O)NCCCCNC(=O)NCCOCCOCCNS(=O)(=O)c3cccc([C@@H]4CN(C)Cc5c(Cl)cc(Cl)cc54)c3)c2)C1 | inactive |
| S=c1[nH]cnc2nc[nH]c12 | active |
| COc1ccc(-c2cnc3c(c2)C(=O)N([C@H](C)CO)C[C@H](C)[C@@H](CN(C)C(=O)Cc2ccccn2)O3)cc1 | inactive |
| COc1ccc(CN(C)C[C@@H]2OCCCC[C@@H](C)Oc3ccc(NC(=O)Nc4ccc(OC)cc4)cc3C(=O)N([C@H](C)CO)C[C@@H]2C)cc1 | inactive |
